According to PubChem BioAssay (NCI):
About 83,000 compounds went through this panel and 20% of them were active in at least one assay; those are over-represented in the sample as a whole.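 Percent growth is the endpoint: 0 to 100 indicates growth inhibition (40 means 60% inhibition), 0 means no net growth, and negative values indicate cell death.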 Unmarked numbers belong to inactive results. Calls of active or inactive are those of the source. How the source made its calls: active means growth percent below 10; inactive means the rest.

Columns and labels:
Experiment in all cases: NCI-60 one-dose screen, 48 h (100 = growth as untreated, 0 = no growth, -100 = all killed)
Conditions in all cases: 10 µM unless noted
HCT-15 colon = tested on: HCT-15 colon
HT29 colon = tested on: HT29 colon
SNB-75 CNS = tested on: SNB-75 CNS
SNB-19 CNS = tested on: SNB-19 CNS
U251 CNS = tested on: U251 CNS
PC-3 prostate = tested on: PC-3 prostate
UACC-62 melanoma = tested on: UACC-62 melanoma
LOX IMVI melanoma = tested on: LOX IMVI melanoma
SK-MEL-28 melanoma = tested on: SK-MEL-28 melanoma
EKVX NSCLC = tested on: EKVX NSCLC
SN12C renal = tested on: SN12C renal
UO-31 renal = tested on: UO-31 renal
TK-10 renal = tested on: TK-10 renal
ACHN renal = tested on: ACHN renal
CAKI-1 renal = tested on: CAKI-1 renal
CCRF-CEM leukemia = tested on: CCRF-CEM leukemia
MOLT-4 leukemia = tested on: MOLT-4 leukemia
SK-MEL-5 melanoma = tested on: SK-MEL-5 melanoma
A498 renal = tested on: A498 renal
SK-MEL-2 melanoma = tested on: SK-MEL-2 melanoma

| Structure (SMILES) | growth (HCT-15 colon) | growth (HT29 colon) | growth (SNB-75 CNS) [%] | growth (SNB-19 CNS) | growth (U251 CNS) | growth (PC-3 prostate) | growth (UACC-62 melanoma) | growth (LOX IMVI melanoma) | growth (SK-MEL-28 melanoma) | growth (EKVX NSCLC) | growth (SN12C renal) | growth (UO-31 renal) | growth (TK-10 renal) | growth (ACHN renal) | growth (CAKI-1 renal) | growth (CCRF-CEM leukemia) | growth (MOLT-4 leukemia) | growth (SK-MEL-5 melanoma) | growth (A498 renal) [%] | growth (SK-MEL-2 melanoma) |
| --- | --- | --- | --- | --- | --- | --- | --- | --- | --- | --- | --- | --- | --- | --- | --- | --- | --- | --- | --- | --- |
| COc1cc(-c2nc(SC(C)C)n(C(C)C)c(=O)c2C#N)ccc1OCc1ccccc1 | 73.8% | 91.2% | 82.4 | 83.8% | 32.7% | 73.1% | 90.4% | 62.1% | 96.8% | 81.3% | 16.2% | 56.8% | 42.1% | 32.5% | 54.8% | 33% | 22.1% |  |  |  |
| Cc1cc(C)c2sc(=O)n(Cc3nnc(SCCC(=O)O)o3)c2n1 | 99.6% | 110% | 103 | 95.4% | 102% | 92.7% | 95.5% | 99.2% | 101% | 102% | 97.8% | 91.8% |  | 103% | 89.5% | 56.6% | 90.6% |  |  |  |
| CC/C(=C/c1c(O)cccc1OC)c1ccc2c(OC)cccc2[o+]1 | 92.2% | 110% | 98.8 | 99.4% | 99.5% | 95.3% | 90.6% | 95% | 97.3% | 97.9% | 96.9% | 93.5% | 121% | 99.2% |  | 102% | 104% | 104% | 102 |  |
| O=C1/C(=C/C=C/c2ccco2)SC(=S)N1C1CCCCC1 | 79.2% | 85.3% | 103 | 93.9% | 84% | 92.9% | 56.7% | 103% | 72.5% | 93% | 83.4% | 85.6% |  | 96% | 93.1% | 91.2% | 90.5% | 58.4% |  |  |
| NC(=O)c1c(NC(=O)c2ccccc2C(F)(F)F)sc2c1CCC(=O)C2 | 10.7% | 18.7% |  | 20.8% | 14.3% | 17.5% | 10.4% | 19.7% | 42.4% | 24.3% | 40.3% | -7.49% (active) | 28.1% | 8.24% (active) | -2.3% (active) | 16.3% | 19.9% | -59.5% (active) | 85.9 | 45.5% |
| Cc1ccc(C(=O)NN2C(=O)/C(=C/C=C/c3ccco3)SC2=S)cc1 | 91.6% | 110% | 94.5 | 94.9% | 98.7% | 92.2% | 85.3% | 99.7% | 94.4% | 95.4% | 94.7% | 88.6% | 118% | 107% | 91.4% | 103% | 40.7% |  |  |  |
| C#CCOC(=O)[C@@H]1CCCN1CC#C | 85.7% | 82.4% |  | 86.9% | 81.4% | 51.2% | 92.8% | 77.7% | 107% | 86.3% | 92.6% | 66.1% | 96.2% | 85.7% | 76.3% | 81.9% | 61.5% | 90.2% | 93.5 | 98.2% |
| C#CCn1cccc1CNc1ccc(OC)cc1 | -79.2% (active) | -50.4% (active) |  | -90.1% (active) | -74.6% (active) | -93.3% (active) | -91.7% (active) | -84.8% (active) | -48.9% (active) | -83% (active) | -84.3% (active) | -95.4% (active) | -77.7% (active) | -95% (active) | -87.6% (active) | -43.6% (active) | -29.5% (active) | -6.24% (active) | 53.8 | -14.1% (active) |
| C[C@@H]1C[C@H]2C(=O)O[C@@H](C)C(NC(=O)[C@H](Cc3cc(F)cc(F)c3)NC(=O)Nc3ccc(Cl)cc3F)C(=O)N3CCC[C@H]3C(=O)N3CCCC[C@H]3C(=O)N[C@@H](CO)C(=O)N2C1 (stereo not given in full) | 13.2% | 35.3% | 30.8 | 28.1% | 30% | 15.5% | 29.5% | 29.5% | 43.9% | 30.9% | 21.5% | 34.9% | 54.7% | 31.9% | 17.5% | 32.7% | 36.5% | -2.76% (active) |  |  |
